Experimental data as given in PubChem BioAssay (NCI).
This is part of a sample that, as a whole, favours compounds with a hit. Of some 83,000 tested, about 20% had one in any assay.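 Compound tested at a single concentration for 48 hours in 96-well plates; a percent growth value below 10 was scored as active.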 Unmarked numbers belong to inactive results. The source made the active and inactive calls.

Key:
Experiment in all cases: NCI-60 one-dose screen, 48 h (100 = growth as untreated, 0 = no growth, -100 = all killed)
NCI-H226 lung = settings: 10 µM
NCI-H322M lung = settings: 10 µM unless noted
HOP-62 NSCLC = settings: 10 µM unless noted
NCI-H460 lung = settings: 10 µM unless noted
HOP-92 NSCLC = settings: 10 µM unless noted
NCI-H522 lung = settings: 10 µM
A549/ATCC NSCLC = settings: 10 µM unless noted
786-0 renal = settings: 10 µM unless noted
COLO 205 colon = settings: 10 µM unless noted

SMILES	growth (NCI-H226 lung)	growth (NCI-H322M lung)	growth (HOP-62 NSCLC)	growth (NCI-H460 lung)	growth (HOP-92 NSCLC)	growth (NCI-H522 lung)	growth (A549/ATCC NSCLC)	growth (786-0 renal)	growth (COLO 205 colon)
Cc1nc2cc(Nc3nc(NCCO)nc(Nc4ccc(F)cc4)n3)ccc2n1Cc1ccccc1	91.6%	98.9%	94%	83.5%	49.9%	85.6%	74.1%	94.7%	94.5%
COc1cc(C(F)(F)F)ccc1-c1cc(-c2ccc(F)cc2)n[nH]1	81.1%	90.6%	97.8%	91.6%	96.1%		64.9%	99.9%	
COC(=O)c1cc(-c2ccc(C)cc2)n(C(=O)CSc2nc3sc(C(N)=O)c(C)c3c(=O)n2Cc2ccccc2)n1	103%	129%	98.6%	103%	92.5%	95%	107%	102%	93.5%
O=C(Nc1ccc(Cl)c(Cl)c1)NC(CO)(CO)CO	97.5%		88.1%	103%	79.9%	88.7%	97.4%	92.3%	106%
Cc1ccc(C(=O)Nc2ccccc2N)cc1	74.5%	71.6%	92.2%	66%		70%	90.8%	75.4%	94.6%
Cc1nc2cc(Nc3nc(Cl)nc(Nc4ccc(F)cc4)n3)ccc2n1Cc1ccccc1	80.5%		88.4%	88%	50.7%	-69.8% (active)	86.7%	33%	109%
Cc1cc(Cl)c2c(Cl)ccc(Cl)c2n1	110%		102%	111%	93.7%	83%	95.4%	101%	114%
Cc1ccc(C)c2c1sc1nc3nc4sc5ccccc5n4c(=N)c3c(=O)n12	115%	120%	97.3%		72.3%	116%	111%	100%	109%
Cn1c2ccccc2c2nn(C(=O)c3ccccc3)c(=O)nc21	96.2%	99.6%	115%	105%		99%	116%	107%	118%
CCCC1=NNC(=O)C1	108%		99%	109%	90.7%	94%	95.9%	95.8%	99.3%
O=C1C(Br)=C(c2ccccc2)C(=O)C(Br)=C1c1ccccc1	95.1%		111%	99.5%	92.1%	-61% (active)	87.6%	95.7%	90.9%
CCCCCCCCCCCCCCCC[N+]1(C)CCOCC1	48.4%	37.1%		4.21% (active)		-24.8% (active)	24.3%	5.35% (active)	-92.3% (active)
CSC1=CC(=O)c2ccccc2C1=O	89.2%	107%		95.6%	-29% (active)	18.5%	99.1%	106%	101%
O=C(CCCCCCC(=O)Nc1ccc2c(c1)/C(=C/c1ccc[nH]1)C(=O)N2)NO	27.6%	15.1%	14%	25.8%			34.9%	26.2%	-58.6% (active)
COc1nc2c(cc1S(=O)(=O)c1ccccc1)CCc1c-2cnn1-c1ccccc1Cl	51.8%		69.9%	67%	-1.3% (active)	15.3%	47.1%	51.6%	70.4%
O=[N+]([O-])c1cc2c(cc1Br)C1C(C3C2C(Cl)(Cl)C(Cl)=C(Cl)C3(Cl)Cl)C(Cl)(Cl)C(Cl)=C(Cl)C1(Cl)Cl (stereo not drawn)	86.7%		92.2%	107%	100%	83.1%	95.7%	89.9%	110%
Cn1c2c(cc(S(=O)(=O)c3ccccc3)c1=O)CCc1c-2cnn1-c1cccc(Cl)c1	84.6%		94.7%	101%	44.8%	-81.2% (active)	85.6%	92.1%	97.9%
NC(=O)c1cc(I)ccc1NC(=O)COc1ccccc1	64.2%	48.3%	21.7%			0.734% (active)	18.3%	33.7%	12.2%
CC(=O)N(CC(O)CO)c1c(I)c(C(=O)NCCO)c(I)c(C(=O)NCC(O)CO)c1I (stereo not drawn)	98.7%	93%	99.2%	111%		97.8%	100%	91%	105%

SMILES	growth (NCI-H226 lung)	growth (NCI-H322M lung)	growth (HOP-62 NSCLC)	growth (NCI-H460 lung)	growth (HOP-92 NSCLC)	growth (NCI-H522 lung)	growth (A549/ATCC NSCLC)	growth (786-0 renal)	growth (COLO 205 colon)
Brc1ccc(SCN(CSc2ccc(Br)cc2)Cc2ccccc2)cc1	76.6%		120%	63.1%	59.7%	73%	45.8%	60.8%	108%
FC(F)(F)c1cc(CNc2nc(Cl)ncc2Br)cc(C(F)(F)F)c1	93.9%		90.5%	95.6%	71%	62.3%	83%	84.6%	103%
O=[N+]([O-])c1ccc(C=C2C(Cl)=C(Cl)C(Cl)=C2Cl)cc1	62.7%	121%	78.3%	90.6%		46.1%	92.1%	19.8%	54%
O=C(COc1ccc(/C=C2\CSc3ccccc3C2=O)cc1)c1ccc(Cl)cc1	97.9%	111%	94.4%		122%	99.4%	101%	105%	103%
CC(C)NCC(O)COc1ccc(CCOCC2CC2)cc1 (stereo not drawn)	90.7%	106%	104%	108%		118%	99.5%	100%	116%
O=C1C2CC3C(CC2C(=O)[N]1[Sn]([c]1ccccc1)([c]1ccccc1)[c]1ccccc1)C1(Cl)C(Cl)=C(Cl)C3(Cl)C1(Cl)Cl (stereo not drawn)	-43.5% (active)		-92.1% (active)	-81.6% (active)	-96.1% (active)	-94.2% (active)	-97.2% (active)	-86.2% (active)	-86.7% (active)
O=C1C(Cl)=C(NCCCN2CCOCC2)C(=O)c2ccccc21	107%	98.5%	120%		106%		98.8%	113%	86.9%
COc1nc2c(cc1S(=O)(=O)c1ccccc1)CCc1c-2cnn1-c1cccc(Cl)c1	80.3%		90.7%	80.6%	46.6%	75.6%	66.2%	72.8%	103%
CCOc1ccc(/C=N\N2CCCCCC2)cc1OCC	90.7%		93.8%	106%	54.2%	97.8%	106%	106%	84.2%
OB(O)c1ccccc1	105%	111%		110%	112%	103%	98.5%	103%	116%
Cn1c(=O)c(S(=O)(=O)c2ccccc2)cc2ccc3c(cnn3-c3ccc(Cl)cc3)c21	55.6%		87.3%	80.7%	39.8%	-18.9% (active)	65.5%	51.3%	100%
O=c1ccc2ccccc2o1	102%	115%	108%	114%		94.3%	94%	105%	114%
CCCCC/C=C\C/C=C/CCCCCCCCNC(=O)Nc1ccc([N+](=O)[O-])cc1	93.5%	120%		84.4%	-1.17% (active)	41.5%	97%	102%	95%
CCCCNNC(=O)c1ccc(Br)cc1	62.5%	59.3%	55.5%	50.1%			57.6%	79%	46.1%
Brc1ccc(Br)nn1	-26.8% (active)	-97.4% (active)		-21.9% (active)	-64.7% (active)	-33.2% (active)	5.91% (active)	-81% (active)	-92.5% (active)
CN1CCn2c(c(Sc3ccc(C(=O)NO)cc3)c3ccccc32)C1=O	-8.32% (active)	53%	21.3%	20.4%		-97.3% (active)	62%	39.8%	1.64% (active)
COC(=O)c1ccc(C(=O)Nc2ccccc2N)cc1	73.9%	66.5%	95%	63.3%		75.1%	94.7%	80.8%	106%
NC(=O)c1cc(Cl)ccc1NC(=O)COc1ccccc1	90.5%	46.7%	46.7%	29.6%			52.8%	60.1%	25.4%
O=C(C[Si](CC(=O)c1cccc(C(F)(F)F)c1)CC(=O)c1cccc(C(F)(F)F)c1)c1cccc(C(F)(F)F)c1	82.9%	74.5%	95.6%	8.35% (active)		68.7%	49%	75.8%	98.4%

SMILES	growth (NCI-H226 lung)	growth (NCI-H322M lung)	growth (HOP-62 NSCLC)	growth (NCI-H460 lung)	growth (HOP-92 NSCLC)	growth (NCI-H522 lung)	growth (A549/ATCC NSCLC)	growth (786-0 renal)	growth (COLO 205 colon)
COc1ccc(NC(=O)COc2ccccc2)c(C(N)=O)c1	71.6%	59.3%	20.3%	11.2%		6.28% (active)	24.8%	35.2%	-12.1% (active)
CCSc1nnc2c3cc(Br)ccc3n(C)c2n1	93.6%	101%	82.7%	102%		99.5%	102%	102%	102%
FC(F)(F)c1cc(CNc2ncc(Br)c(Cl)n2)cc(C(F)(F)F)c1	90.3%		90.2%	107%	84.3%	74.2%	101%	90.4%	98.4%
COc1c(Cl)ccc2c(-c3nc4cc(Cl)c(F)cc4s3)cc(=O)oc12	94.8%	106%	86.6%	99.2%		-78.2% (active)	78%	-43.3% (active)	124%
COc1ccc(C(=O)COc2cccc(/C=C3\CSc4ccc(C)cc4C3=O)c2)cc1		104%	104%	104%	98.5%	45.8%	96%	100%	116%
Cc1nc2cc(Nc3nc(Nc4ccc(F)cc4)nc(-c4cccs4)n3)ccc2n1Cc1ccccc1	65%		92.3%	39.6%	22%	53.5%	43.1%	37.5%	56.8%
CC1(C)N=C(N)N=C(N)N1c1cccc(OCCOc2cccc([N+](=O)[O-])c2)c1	98.2%		93%	19%	86.4%	7.73% (active)	20.4%	81.7%	35%
Cn1cc(C(=O)NCCC(=N)N)cc1NC(=O)CN=C(N)N		106%	85.9%	107%	89.5%	87.5%	99.2%	85.4%	103%
COc1ccc(C(=O)C2=CC(=O)C(=O)C2)cc1OC	103%		94.1%	103%	95.9%	86.6%	106%	101%	112%
CCOC(=O)c1cc2c(n(C)c1=O)-c1cnn(-c3ccc(OC)cc3)c1CC2	107%		108%	108%	104%		98.2%	101%	109%
COc1ncc(F)c(OC)n1	101%		94.3%		87%	97.5%	99.8%	102%	110%
N#CCCN1CCN(CCC#N)C1=S	112%		108%	103%			97.4%	105%	105%
C=C(C)CCCC(C)CC#N (stereo not drawn)	99.4%		90.7%	107%	95.1%	90.3%	99.9%	97.3%	106%
ONc1nc(NO)c2[nH]cnc2n1	82.8%		83.9%		80.8%	97%	101%	86.9%	112%
O=C(O)CCN1CCN(c2cccc(Cl)c2)CC1	104%		97%	106%	110%	127%	95.9%	104%	111%
CSc1ccc(OC(C)=O)cc1C	98.3%		79.4%	104%		105%	101%	98.1%	104%
CC(C)(C)CC(C)(C)N(CSc1ccc(Cl)cc1)CSc1ccc(Cl)cc1	45.2%		83.4%	42.9%		-4.63% (active)	10.6%	41%	75.6%
COc1ccc(-c2c3c(N)c4c(nc3nc3c2c(C)nn3-c2ccccc2)CCCC4)cc1	86.9%		89.3%	73.8%	28.9%	60.6%	76.6%	70.8%	73.4%
Cc1ccc2c(N/N=C\c3ccco3)cc(C)nc2n1	77.6%		83.3%	34.1%		88.6%	46.4%	49.2%	8.81% (active)
